High-throughput results as filed in PubChem BioAssay.
Compounds with a hit are over-represented: about 9.2% of the library has one in this group of screens.
ELG1 genotoxic: genotoxicity induction in ELG1-luciferase HEK293T cells; 330,000 tested, 1.3% active; HEK293T ELG1-luciferase reporter, luminescence, 16 h; Potency, µM (top dose mostly 46 µM), for the others: top-dose activity change, positive = activation, most hits filed as activators; AID 504466; further: % of control where 0% means no effect; nearly all actives have a fitted effect of over 60% in size
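HEK293T cells expressing luciferase-tagged ELG1 were exposed to compound or DMSO vehicle for 16 hr at 37 °C and 5% CO2. Luciferase activity was then measured with ONE-Glo after 30 min at room temperature.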
Rab9 prom act: activators of Rab9 promoter; Potency, µM (series often up to 9.22 µM), for inactives: at the highest dose activation, negative = inhibition, usual class: activators; Huh7 Rab9 promoter-luciferase reporter, luminescence, 24 h; 320,000 tested, 2.8% active; further: % of control where 0% means no effect; nearly all actives have a fitted effect of over 60% in size
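Huh7 reporter line, Rab9 promoter upstream of luciferase. Compound exposure 24 h at 37 °C in reduced-serum medium with 10% FBS. Read-out: luminescence.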
NPC1 promoter act: NPC1 promoter activation. 320,000 tested, 2.4% active. AID 485313. Huh7 NPC1 promoter luciferase reporter, 24 h. Potency, µM (series often up to 9.22 µM), without a hit: top-dose activation, actives largely listed as activators; further: % of control where 0% means no effect; nearly all actives have a fitted effect of over 60% in size
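Luminescence read-out of NPC1 promoter-driven luciferase in stably transfected Huh7 cells; compounds delivered in DMSO and left 24 h at 37C, 5% CO2, qHTS titration format.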
FLuc counter: inhibits or activates purified firefly luciferase, miR-21 counter-screen. AID 588342. P08659. Potency, µM (series often up to 57.5 µM), for the others: top-dose activity change, negative = inhibition, most hits filed as inhibitors. purified FLuc, Km substrates, luminescence inhibition. 360,000 tested, 6.9% active;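 further: plate controls were vehicle for no effect and reference inhibitor for full effect; nearly all actives have a fitted effect of over 55% in size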
Target sequence (P08659 whole entry, looked up): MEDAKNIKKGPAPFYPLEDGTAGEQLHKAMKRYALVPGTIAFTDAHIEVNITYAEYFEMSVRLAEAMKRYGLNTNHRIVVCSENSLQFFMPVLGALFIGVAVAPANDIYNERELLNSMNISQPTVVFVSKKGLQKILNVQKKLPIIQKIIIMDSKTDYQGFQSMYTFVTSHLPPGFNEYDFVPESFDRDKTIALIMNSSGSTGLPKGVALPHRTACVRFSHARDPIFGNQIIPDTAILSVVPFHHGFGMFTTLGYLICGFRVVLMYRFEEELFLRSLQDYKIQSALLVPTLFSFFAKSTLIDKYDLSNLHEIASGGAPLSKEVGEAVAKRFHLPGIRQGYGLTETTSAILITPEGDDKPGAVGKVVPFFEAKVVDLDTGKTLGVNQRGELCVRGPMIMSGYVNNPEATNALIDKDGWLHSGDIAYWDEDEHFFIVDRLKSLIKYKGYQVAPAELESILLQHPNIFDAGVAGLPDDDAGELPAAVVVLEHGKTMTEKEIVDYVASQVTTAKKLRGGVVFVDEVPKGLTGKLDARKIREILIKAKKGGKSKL
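Purified P. pyralis luciferase, 10 nM final, with Km-level 10 uM D-luciferin and 10 uM ATP in 50 mM Tris acetate pH 7.5, 10 mM Mg acetate, 0.01% Tween-20, 0.05% BSA; 6-point qHTS titration about 60 µM downward; luminescence read.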
ELG1 DNA repair: ELG1-dependent DNA repair inhibition; HEK293T ELG1-luciferase reporter, luminescence, 16 h; DNA damage induced by 5-fluorouridine; Potency, µM (titrated, usually from 46.1 µM), for inactives: at the top dose activity change, negative = inhibition, actives largely listed as inhibitors; 330,000 tested, 2.3% active; AID 504467; further: on the % scale 0 is the no-effect control and ±100 the full control effect; nearly all actives have a fitted effect of over 55% in size
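Overnight (16 hr) co-exposure of 2,000 cells/well to 5-fluorouridine and compound at 37 °C preceded detection. Luciferase was quantified via ONE-Glo luminescence; loss of signal denotes inhibition.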
SMN2 splice up: SMN2 splice variant enhancement. Potency, µM (titrated, usually from 46.1 µM), without a hit: at the top dose activity change, positive = activation, usual class: activators. HEK293 SMN2-luciferase splicing reporter, luminescence, 30-36 h. 210,000 tested, 2.8% active. AID 1458; further: % of control where 0% means no effect; nearly all actives have a fitted effect of over 55% in size
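HEK293 cells carry an SMN2 minigene-luciferase reporter in which exon 7 inclusion puts luciferase in frame. Cells were seeded at 2000 cells/well, attached for 10-12 hours, then exposed to compounds for 30-36 hours at 37C before ONE-Glo luminescence.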
* = called active by the depositor. The call rests on the fitted dose curve; in most records, active means well fitted curve in the direction sought with a large enough effect; inconclusive means small, poorly fitted or top-dose-only effect, or another doubt; inactive means no such curve, though single readings can be large; an effect the other way counts as inactive or inconclusive. Potency means the concentration at half of the fitted maximal effect.

How did CC(C)CSc1ccc(S(=O)(=O)NCC(=O)O)cc1[N+](=O)[O-] do in these assays?
ELG1 genotoxic: 0.7%; Rab9 prom act: -3.8%; NPC1 promoter act: -1.3%; FLuc counter: inconclusive; ELG1 DNA repair: 15.4%; SMN2 splice up: -6.8%

Results for COc1cccc(/C=N/NC(=O)CNC(=O)CCc2ccccc2)c1O ?
ELG1 genotoxic: inconclusive; Rab9 prom act: -13.2%; NPC1 promoter act: -7.7%; FLuc counter: 9.53µM*; ELG1 DNA repair: inconclusive

How did CCOCCCn1c(SCc2nc3ccccc3s2)nc2ccccc2c1=O do in these assays?
ELG1 genotoxic: -7.9%; Rab9 prom act: 15.6%; NPC1 promoter act: 15.3%; FLuc counter: 16.9µM*; ELG1 DNA repair: inconclusive; SMN2 splice up: -109.1%

Results for COc1cccc(/C=N/N2C(=O)NC3(CCCCC3)C2=O)c1O ?
ELG1 genotoxic: 2.1%; Rab9 prom act: -3.2%; NPC1 promoter act: 0.1%; FLuc counter: 13.5µM*; ELG1 DNA repair: -0.9%; SMN2 splice up: -10.1%

Results for CC(C)(C)CC(=O)N1CCC(c2nc3c(nnn3Cc3c(F)cccc3Cl)c(=O)[nH]2)CC1 ?
ELG1 genotoxic: -3.4%; Rab9 prom act: -5.4%; NPC1 promoter act: 0.0%; FLuc counter: -2.3%; ELG1 DNA repair: 16.4µM*

How did COc1cccc(NC(=O)c2cccc(C)c2[N+](=O)[O-])c1 do in these assays?
ELG1 genotoxic: inconclusive; Rab9 prom act: inconclusive; NPC1 promoter act: 9.9%; FLuc counter: 19µM*; ELG1 DNA repair: inconclusive; SMN2 splice up: inconclusive

What do the screens show for `O=C(CS(=O)(=O)Cc1ccccc1)N1CCN(c2ccccc2F)CC1`?
ELG1 genotoxic: 8.3%; Rab9 prom act: 12.8%; NPC1 promoter act: 7.4%; FLuc counter: -4.6%; ELG1 DNA repair: 9.7%

How did Cn1nc(C(=O)OCC(=O)c2ccc(Br)cc2)c2ccccc2c1=O do in these assays?
ELG1 genotoxic: -1.4%; Rab9 prom act: 0.5%; NPC1 promoter act: 0.7%; FLuc counter: 0.4%; ELG1 DNA repair: 4.3%

What do the screens show for `COc1cc(/C=C/C(=O)NCc2nc3ccccc3[nH]2)cc(OC)c1OC`?
ELG1 genotoxic: inconclusive; Rab9 prom act: -5.6%; NPC1 promoter act: -3.5%; FLuc counter: -0.7%; ELG1 DNA repair: inconclusive

What do the screens show for `Cc1c(/C=C/C(=O)c2ccc(Cl)s2)cnn1C`?
ELG1 genotoxic: inconclusive; Rab9 prom act: inconclusive; NPC1 promoter act: inconclusive; FLuc counter: 1.51µM*; ELG1 DNA repair: inconclusive; SMN2 splice up: 8.8%

How did CC(C)(C)NC(=O)COc1ccc(S(=O)(=O)N2CCCC2)cc1 do in these assays?
ELG1 genotoxic: 1.8%; Rab9 prom act: 2.6%; NPC1 promoter act: 5.1%; FLuc counter: -5.5%; ELG1 DNA repair: 24.4%

How did O=C1CCCC/C1=C\Nc1ccc(O)cc1 do in these assays?
ELG1 genotoxic: inconclusive; Rab9 prom act: 15.2%; NPC1 promoter act: 10.5%; FLuc counter: inconclusive; ELG1 DNA repair: inconclusive; SMN2 splice up: inconclusive

What do the screens show for `O=C(NCc1ccc(F)cc1)C1CCN(S(=O)(=O)c2cccc3nonc23)CC1`?
ELG1 genotoxic: 13.7%; Rab9 prom act: -4.7%; NPC1 promoter act: -2.5%; FLuc counter: 0.1%; ELG1 DNA repair: 24.7%

How did CCCCCNC(=O)C1CCC(Cn2c(=S)[nH]c3ccccc3c2=O)CC1 (stereo unspecified) do in these assays?
ELG1 genotoxic: 10.5%; Rab9 prom act: 0.7%; NPC1 promoter act: 0.2%; FLuc counter: -4.1%; ELG1 DNA repair: -39.0%; SMN2 splice up: -36.8%

How did Cc1ccc(OCC(=O)Nc2cccc(O)c2)cc1C do in these assays?
ELG1 genotoxic: inconclusive; Rab9 prom act: inconclusive; NPC1 promoter act: inconclusive; FLuc counter: 5.36µM*; ELG1 DNA repair: inconclusive; SMN2 splice up: -5.0%

How did O=C(NCCc1ccccc1)c1ccc2c(c1)nc1n2CCOC1 do in these assays?
FLuc counter: 5.36µM*

Results for NC(=S)N=Nc1ccc(NN=C(N)N)cc1 ?
ELG1 genotoxic: -4.8%; Rab9 prom act: 3.6%; NPC1 promoter act: -1.5%; FLuc counter: 21.3µM*; ELG1 DNA repair: -1.6%

What do the screens show for `Cc1ccccc1C(=O)NC1CCN(Cc2nnnn2CCc2ccccc2)CC1`?
ELG1 genotoxic: -2.2%; Rab9 prom act: 1.5%; NPC1 promoter act: 0.7%; FLuc counter: 3.3%; ELG1 DNA repair: -3.4%; SMN2 splice up: -1.5%

What do the screens show for `COc1cccc(/C=N/n2c(=S)n(C)c3ccccc32)c1OC`?
ELG1 genotoxic: 2.6%; Rab9 prom act: -4.5%; NPC1 promoter act: -3.4%; FLuc counter: 10.7µM*; ELG1 DNA repair: 8.7%; SMN2 splice up: -24.9%

What do the screens show for `Cc1ccc(CC(=O)Nc2nc3ccccc3s2)cc1`?
ELG1 genotoxic: 3.1%; Rab9 prom act: inconclusive; NPC1 promoter act: inconclusive; FLuc counter: 19µM*; ELG1 DNA repair: inconclusive; SMN2 splice up: 5.8%

How did CC1(C)CC(=O)C2=C(C1)Nc1cc(Cl)ccc1S2 do in these assays?
ELG1 genotoxic: -4.6%; Rab9 prom act: -7.1%; NPC1 promoter act: -2.2%; FLuc counter: -9.4%; ELG1 DNA repair: 23.1µM*

What do the screens show for `COC(=O)c1ccccc1NC(=O)Cn1c(=O)n(-c2ccc(Cl)cc2)c(=O)c2c(C)c(C)sc21`?
FLuc counter: 0.6%; SMN2 splice up: -2.4%

What do the screens show for `COc1ccc2nc(NC(=O)c3cccc(N4C(=O)CCC4=O)c3)sc2c1`?
ELG1 genotoxic: 3.8%; Rab9 prom act: 2.2%; NPC1 promoter act: 1.9%; FLuc counter: 0.849µM*; ELG1 DNA repair: 1.4%

Results for O=C(Nc1ccc(Cl)cn1)C1CCCN(c2ncnc3c2nc2n3CCCCC2)C1 (stereo unspecified) ?
ELG1 genotoxic: -6.6%; Rab9 prom act: -7.2%; NPC1 promoter act: -4.1%; FLuc counter: 6.7%; ELG1 DNA repair: inconclusive

What do the screens show for `CC(=O)Nc1ccc(S(=O)(=O)NCCSCc2c(Cl)cccc2Cl)cc1`?
ELG1 genotoxic: -7.8%; Rab9 prom act: -1.9%; NPC1 promoter act: -0.1%; FLuc counter: 0.3%; ELG1 DNA repair: 23.1µM*; SMN2 splice up: -33.9%

Results for Nc1ncncc1-c1ccc(Cl)cc1 ?
ELG1 genotoxic: -3.0%; Rab9 prom act: -1.8%; NPC1 promoter act: -0.7%; FLuc counter: 5.5%; ELG1 DNA repair: 9.2%

How did O=C(O)c1cccc(NC(=O)c2cn(-c3ccccc3)nc2-c2ccc([N+](=O)[O-])cc2)c1 do in these assays?
ELG1 genotoxic: 0.5%; Rab9 prom act: 0.0%; NPC1 promoter act: -8.3%; FLuc counter: 16.9µM*; ELG1 DNA repair: 7.9%

How did CC(C(Sc1ccccc1N)c1ccccc1)[N+](=O)[O-] (stereo unspecified) do in these assays?
ELG1 genotoxic: inconclusive; Rab9 prom act: -3.1%; NPC1 promoter act: -13.6%; FLuc counter: 9.53µM*; ELG1 DNA repair: inconclusive

How did CC(=O)c1cccc(NC(=O)CSc2nc(N3CCOCC3)nc(N3CCOCC3)n2)c1 do in these assays?
ELG1 genotoxic: 13.1%; Rab9 prom act: 7.1%; NPC1 promoter act: -0.2%; FLuc counter: 0.2%; ELG1 DNA repair: 2.9%
